Measured values reported in PubChem BioAssay (Tox21).
Records with an inconclusive call do not appear. Activity calls are given as the source filed them. Unless noted, calls follow the shape of the dose curve; as a rule, active = well fitted curve in the direction sought with a large enough effect in the repeat runs; inconclusive = weak or mixed curves; inactive = no such curve, though single readings can be large; an effect the other way counts as inactive or inconclusive.

Experiments:
[1] = qHTS assay to identify small molecule antagonists of the thyroid receptor (TR) signaling pathway - cell viability counter screen (AID 743064); also: nearly all actives have a fitted effect of over 50% in size
Summary of the method: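 Fluorescence from CellTiter-Fluor, added after 23.5 h exposure at 37 °C, reported viability of GH3.TRE-Luc cells co-treated with compound and 1 nM T3. Measured in the same wells as the luciferase TR readout.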

[2] = qHTS assay to identify small molecule antagonists of the thyroid receptor (TR) signaling pathway (AID 743065); also: nearly all actives have a fitted effect of over 55% in size
Summary of the method: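 GH3.TRE-Luc rat pituitary cells carrying two TR response elements driving luciferase were plated for 4 h, given compound plus 1 nM T3 (final), and incubated 23.5 h at 37 C. ONE-Glo luminescence measured reporter inhibition; CellTiter-Fluor fluorescence tracked cytotoxicity.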

[3] = test system: thyroid hormone receptor (rat, GH3 cells); assay: qHTS assay to identify small molecule agonists of the thyroid receptor (TR) signaling pathway (AID 743066; calls by dose curve)
[4] = biological target: Estrogen receptor (Homo sapiens) (UniProt P03372); assay: qHTS assay to identify small molecule antagonists of the estrogen receptor alpha (ER-alpha) signaling pathway (AID 743069; active = well fitted curve in the direction sought with a large enough effect in the signal ratio in the repeat runs, not every such curve was filed as active; the % refers to the signal ratio)
Sequence of Estrogen receptor (Homo sapiens) (P03372 whole entry, looked up): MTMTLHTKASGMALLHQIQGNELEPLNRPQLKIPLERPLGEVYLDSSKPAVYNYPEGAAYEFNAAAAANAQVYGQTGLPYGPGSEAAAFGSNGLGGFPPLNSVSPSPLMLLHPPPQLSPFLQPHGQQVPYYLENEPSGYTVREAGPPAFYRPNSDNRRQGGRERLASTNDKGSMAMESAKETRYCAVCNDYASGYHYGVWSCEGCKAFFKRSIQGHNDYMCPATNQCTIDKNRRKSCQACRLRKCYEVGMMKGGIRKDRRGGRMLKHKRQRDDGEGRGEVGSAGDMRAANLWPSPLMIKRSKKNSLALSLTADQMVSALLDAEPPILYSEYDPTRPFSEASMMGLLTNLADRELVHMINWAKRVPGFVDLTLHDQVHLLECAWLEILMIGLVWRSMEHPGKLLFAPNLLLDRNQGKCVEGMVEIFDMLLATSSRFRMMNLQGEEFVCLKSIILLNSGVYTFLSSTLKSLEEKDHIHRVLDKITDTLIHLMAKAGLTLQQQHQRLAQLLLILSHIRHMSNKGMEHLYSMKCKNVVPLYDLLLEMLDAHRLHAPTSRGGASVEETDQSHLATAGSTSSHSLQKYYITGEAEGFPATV
Summary of the method: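 HEK293 cells stably carrying an ER-alpha-UAS-bla beta-lactamase reporter were pre-cultured overnight in 2% charcoal-stripped FBS medium. Test compounds in DMSO were added together with 17beta-estradiol for 18 hr at 37C. Read-out was fluorescence after 2 hr with LiveBLAzer B/G FRET substrate at room temperature.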

[5] = qHTS assay to identify small molecule antagonists of the estrogen receptor alpha (ER-alpha) signaling pathway - cell viability counter screen (AID 743074; calls by dose curve; also: nearly all actives have a fitted effect of over 45% in size)
[6] = biological target: Estrogen receptor (Homo sapiens) (UniProt P03372); assay: qHTS assay to identify small molecule agonists of the estrogen receptor alpha (ER-alpha) signaling pathway (AID 743075; calls by dose curve)
[7] = biological target: Estrogen receptor (Homo sapiens) (UniProt P03372); assay: qHTS assay to identify small molecule agonists of the estrogen receptor alpha (ER-alpha) signaling pathway using the BG1 cell line (AID 743079); settings: BG1Luc4E2 cells, ERE-luciferase agonist, 22 h; also: nearly all actives have a fitted effect of over 20% in size
[8] = qHTS assay to identify small molecule antagonists of the estrogen receptor alpha (ER-alpha) signaling pathway using the BG1 cell line (AID 743080; calls by dose curve;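 also: BG1 cells stimulated with 17beta-estradiol alongside compound; nearly all actives have a fitted effect of over 25% in size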)
Summary of the method: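 Quantitative HTS on the Tox21 10K library: BG1 cells with endogenous ER-alpha and ERE-luciferase reporter, 17beta-estradiol stimulation, 21.5 h compound exposure, luminescence endpoint with parallel fluorescence cytotoxicity counter-read.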

[9] = qHTS assay to identify small molecule antagonists of the estrogen receptor alpha (ER-alpha) signaling pathway using the BG1 cell line - cell viability counter screen (AID 743081);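 also: compound given together with 17beta-estradiol as the ER stimulus; nearly all actives have a fitted effect of over 45% in size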
[10] = biological target: Aromatase (Homo sapiens) (UniProt P11511); assay: qHTS assay to identify aromatase inhibitors (AID 743083); also: nearly all actives have a fitted effect of over 55% in size
Sequence of Aromatase (Homo sapiens) (P11511 whole entry, looked up): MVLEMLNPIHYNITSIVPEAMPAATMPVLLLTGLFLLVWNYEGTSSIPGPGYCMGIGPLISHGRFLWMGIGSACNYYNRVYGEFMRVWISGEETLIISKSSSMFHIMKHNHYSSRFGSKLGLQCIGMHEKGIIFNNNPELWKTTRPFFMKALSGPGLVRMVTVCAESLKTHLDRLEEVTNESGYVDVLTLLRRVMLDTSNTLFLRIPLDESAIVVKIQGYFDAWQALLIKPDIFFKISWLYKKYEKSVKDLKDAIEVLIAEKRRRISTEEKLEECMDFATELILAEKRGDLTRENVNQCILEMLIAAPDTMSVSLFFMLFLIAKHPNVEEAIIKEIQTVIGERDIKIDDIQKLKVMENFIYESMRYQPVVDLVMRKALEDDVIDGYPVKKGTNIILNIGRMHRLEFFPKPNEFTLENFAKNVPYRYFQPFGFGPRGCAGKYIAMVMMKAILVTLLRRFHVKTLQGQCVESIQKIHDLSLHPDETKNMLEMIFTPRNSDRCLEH

[11] = qHTS assay to identify aromatase inhibitors - cell viability counter screen (AID 743084);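 also: cells stimulated with testosterone during compound exposure; nearly all actives have a fitted effect of over 55% in size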
[12] = qHTS assay to identify small molecule that activate the aryl hydrocarbon receptor (AhR) signaling pathway - cell viability counter screen (AID 743086);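 also: HepG2 liver cells carrying the AhR DRE luciferase reporter; nearly all actives have a fitted effect of over 45% in size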
Summary of the method: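 HepG2-AhR-luc (HG2L7.5c1) cells, 4000/well, were preincubated 5 h at 37C, exposed to compound in qHTS format for 24 hr at 37C, then given CellTiter-Fluor for 30 min; viability was read as fluorescence in the reporter wells.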

[13] = biological target: Peroxisome proliferator-activated receptor gamma (Homo sapiens) (UniProt P37231); assay: qHTS assay to identify small molecule agonists of the peroxisome proliferator-activated receptor gamma (PPARg) signaling pathway (AID 743094; active = well fitted activation curve with a large enough effect in the signal ratio in the repeat runs, not every such curve was filed as active; the % refers to the signal ratio)
Sequence of Peroxisome proliferator-activated receptor gamma (Homo sapiens) (P37231 whole entry, looked up): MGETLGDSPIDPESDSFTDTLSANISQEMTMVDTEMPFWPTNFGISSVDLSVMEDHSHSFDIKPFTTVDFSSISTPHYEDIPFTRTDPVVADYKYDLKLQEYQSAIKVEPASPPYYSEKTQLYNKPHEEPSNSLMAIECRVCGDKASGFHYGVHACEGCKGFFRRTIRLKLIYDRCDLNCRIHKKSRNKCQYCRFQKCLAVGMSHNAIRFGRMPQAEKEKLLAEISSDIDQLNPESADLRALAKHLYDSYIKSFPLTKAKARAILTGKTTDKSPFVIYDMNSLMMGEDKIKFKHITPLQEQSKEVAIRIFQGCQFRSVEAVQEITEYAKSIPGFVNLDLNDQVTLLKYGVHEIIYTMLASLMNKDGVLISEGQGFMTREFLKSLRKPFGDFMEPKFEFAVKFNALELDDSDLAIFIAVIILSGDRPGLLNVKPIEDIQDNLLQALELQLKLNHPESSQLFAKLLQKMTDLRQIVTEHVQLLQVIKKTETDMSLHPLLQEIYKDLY
Summary of the method: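 Following 5 h plating at 37C, PPARg-bla HEK293H cells receive compound or DMSO for 17 h; fluorescence intensity is recorded after LiveBLAzer B/G loading for 1 h at room temperature.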

[14] = biological target: Peroxisome proliferator-activated receptor gamma (Homo sapiens) (UniProt P37231); assay: qHTS assay to identify small molecule antagonists of the peroxisome proliferator-activated receptor gamma (PPARg) signaling pathway (AID 743191; calls by dose curve; also: nearly all actives have a fitted effect of over 30% in size)
Summary of the method: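 GeneBLAzer PPARg UAS-bla HEK293H cells carrying a UAS-driven beta-lactamase reporter were plated at 3000 cells/well, preincubated 5 h at 37C, then given compound for 17 h at 37C; LiveBLAzer B/G FRET substrate was read after 1 h at room temperature.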

[15] = qHTS assay to identify small molecule antagonists of the peroxisome proliferator-activated receptor gamma (PPARg) signaling pathway - cell viability counter screen (AID 743194); settings: Potency: co-treated with 50 nM rosiglitazone; also: nearly all actives have a fitted effect of over 55% in size
Summary of the method: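 PPARg-UAS-bla HEK293H cells were plated, rested 5 h at 37 C, then treated with compounds plus rosiglitazone (50 nM final) for 17 h at 37 C; viability was then read by CellTiter-Glo luminescence after 30 min at room temperature.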

[16] = qHTS assay for small molecule agonists of the antioxidant response element (ARE) signaling pathway (AID 743202; active = well fitted activation curve with a large enough effect in the signal ratio in the repeat runs, not every such curve was filed as active; the % refers to the signal ratio; also: potency is read from the fitted curve at half-maximal effect)
Summary of the method: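 Read-out: LiveBLAzer B/G FRET substrate fluorescence after 2 h at room temperature, following 16 h compound treatment at 37 C of HepG2 cells carrying an ARE-driven beta-lactamase reporter.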

[17] = qHTS assay for small molecule agonists of the antioxidant response element (ARE) signaling pathway - cell viability counter screen (AID 743203; calls by dose curve; also: nearly all actives have a fitted effect of over 55% in size)
Summary of the method: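 Compounds in DMSO were pinned onto ARE-bla HepG2 cells plated 5 hrs earlier at 2,000 cells/well. Sixteen hours later at 37C/5% CO2, CellTiter-Glo was added and luminescence measured after 30 min at room temperature.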

[18] = qHTS assay for small molecule activators of the heat shock response signaling pathway (AID 743210; active = well fitted activation curve with a large enough effect in the signal ratio in the repeat runs, with a control signal flat, not every such curve was filed as active; the % refers to the signal ratio)
Summary of the method: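 HSE-bla HeLa cells (beta-lactamase reporter under heat shock response elements) were exposed to compounds for 5 h at 37 C, then loaded with LiveBLAzer B/G FRET substrate for 2.5 h at room temperature before fluorescence reading.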

[19] = biological target: Aryl hydrocarbon receptor (Homo sapiens) (UniProt P35869); assay: qHTS assay to identify small molecule that activate the aryl hydrocarbon receptor (AhR) signaling pathway (AID 743085);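 also: HG2L7.5c1 human HepG2 liver cells with stably integrated DRE-driven firefly reporter; nearly all actives have a fitted effect of over 15% in size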
Sequence of Aryl hydrocarbon receptor (Homo sapiens) (P35869 whole entry, looked up): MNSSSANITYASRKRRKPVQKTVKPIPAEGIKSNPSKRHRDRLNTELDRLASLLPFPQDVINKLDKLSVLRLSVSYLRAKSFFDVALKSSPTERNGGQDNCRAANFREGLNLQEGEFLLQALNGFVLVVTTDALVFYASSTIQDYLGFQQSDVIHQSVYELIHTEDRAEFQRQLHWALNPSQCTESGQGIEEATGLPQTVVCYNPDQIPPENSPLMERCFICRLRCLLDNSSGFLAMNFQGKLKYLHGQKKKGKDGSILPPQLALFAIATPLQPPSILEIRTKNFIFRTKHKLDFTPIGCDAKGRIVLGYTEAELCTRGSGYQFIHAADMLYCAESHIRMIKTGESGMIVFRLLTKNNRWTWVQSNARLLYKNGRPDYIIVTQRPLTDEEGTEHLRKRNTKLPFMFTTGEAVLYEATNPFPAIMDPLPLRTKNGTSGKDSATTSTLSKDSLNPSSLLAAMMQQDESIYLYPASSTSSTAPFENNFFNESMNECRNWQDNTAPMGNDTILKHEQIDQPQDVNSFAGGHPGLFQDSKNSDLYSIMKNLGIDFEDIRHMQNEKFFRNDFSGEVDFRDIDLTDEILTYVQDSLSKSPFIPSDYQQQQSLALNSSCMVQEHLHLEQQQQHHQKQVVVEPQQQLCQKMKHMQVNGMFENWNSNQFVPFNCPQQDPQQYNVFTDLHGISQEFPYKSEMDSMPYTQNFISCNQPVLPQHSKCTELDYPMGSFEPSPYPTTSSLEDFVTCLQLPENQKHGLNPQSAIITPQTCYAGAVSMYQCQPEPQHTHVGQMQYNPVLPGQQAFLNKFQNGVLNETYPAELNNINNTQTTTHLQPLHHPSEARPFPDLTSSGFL
Summary of the method: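 Cell line HG2L7.5c1 (human hepatoma, 20× DRE-luc). Plated, 5 h 37C, compound/DMSO added, 24 h 37C. CellTiter-Fluor 30 min 37C → fluorescence; then ONE-Glo 30 min RT → luminescence.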

[20] = qHTS assay for small molecule activators of the heat shock response signaling pathway - cell viability counter screen (AID 743209); also: nearly all actives have a fitted effect of over 50% in size
Summary of the method: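 Counter screen for cytotoxicity in HeLa HSE-bla reporter cells. Treatment was 5 h at 37 C; viability was detected by luminescent ATP assay (CellTiter-Glo) in the same wells as the beta-lactamase read.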
% is scaled to controls: 0 for no effect and ±100 for the full control effect.

ClC(Br)Br
inactive: Potency [1] | Potency [2] | Potency [3] | Potency [4] | outcome [5] | Potency [6] | activation ([7]; at 70.3 µM (top of the series)) 1.01% | Potency [8] | Potency [9] | Potency [10] | Potency [11] | outcome [12] | outcome [13] | Potency [14] | Potency [15] | Potency [16] | Potency [17] | outcome [18]

CCCCP(CCCC)CCCC
inactive: Potency [1] | Potency [2] | Potency [3] | Potency [4] | outcome [5] | Potency [6] | activation ([7]; at 70.3 µM (top of the series)) 0.877% | Potency [8] | Potency [9] | Potency [10] | Potency [11] | Potency [19] | outcome [12] | Potency [15] | Potency [16] | Potency [17] | outcome [18]

CCC(C)n1c(=O)[nH]c(C)c(Br)c1=O (configuration not stated)
inactive: Potency [1] | Potency [2] | Potency [3] | Potency [4] | outcome [5] | Potency [6] | activation ([7]; at 70.3 µM (top of the series)) 1.5% | Potency [8] | Potency [9] | Potency [10] | Potency [11] | outcome [12] | outcome [13] | Potency [14] | Potency [15] | Potency [16] | outcome [18]

CCS(=O)(=O)C(C)(C)S(=O)(=O)CC
inactive: Potency [1] | Potency [2] | Potency [3] | Potency [4] | outcome [5] | Potency [6] | activation ([7]; at 70.3 µM (top of the series)) 0.0569% | Potency [8] | Potency [9] | Potency [10] | Potency [11] | Potency [19] | outcome [12] | Potency [15] | Potency [16] | Potency [17] | outcome [18]

OCCBr
inactive: Potency [1] | Potency [2] | Potency [3] | Potency [4] | outcome [5] | Potency [6] | activation ([7]; at 70.3 µM (top of the series)) 6.61% | Potency [8] | Potency [9] | Potency [10] | Potency [11] | outcome [12] | outcome [13] | Potency [14] | Potency [17] | Potency [20] | outcome [18]
active: Potency [16] 27.4 µM

Cc1ncc(CNC(=O)N(CCCl)N=O)c(N)n1
inactive: Potency [1] | Potency [2] | Potency [3] | Potency [4] | outcome [5] | Potency [6] | activation ([7]; at 70.3 µM (top of the series)) 12.7% | Potency [8] | Potency [9] | Potency [10] | Potency [11] | outcome [12] | outcome [13] | Potency [14] | Potency [15] | Potency [16] | Potency [20] | outcome [18]

N#CCBr
inactive: Potency [1] | Potency [2] | Potency [3] | Potency [4] | outcome [5] | Potency [6] | activation ([7]; at 95 µM (top of the series)) 0.199% | Potency [8] | Potency [9] | Potency [10] | Potency [11] | Potency [19] | outcome [12] | Potency [15] | Potency [16] | Potency [20] | outcome [18]

C[C@@H]1CN(C2CCC(C#N)(c3ccc(F)cc3)CC2)CC[C@]1(C(=O)O)c1ccccc1 (some centres not stated)
inactive: Potency [1] | Potency [2] | Potency [3] | Potency [4] | outcome [5] | Potency [6] | activation ([7]; at 32.5 µM (top of the series)) -0.22% | Potency [8] | Potency [9] | Potency [10] | Potency [11] | Potency [19] | outcome [12] | outcome [13] | Potency [14] | Potency [15] | Potency [16] | Potency [17] | Potency [20] | outcome [18]
